From paper PMC7862700, “An all-to-all approach to the identification of sequence-specific readers for epigenetic DNA modifications on cytosine” come the findings set out here.

Common to all, as to experiment: DAPPL (digital affinity profiling via proximity ligation, sequencing); 10 mM Tris-HCl pH 7.5, 50 mM NaCl, 1 mM DTT, 4% glycerol, room temperature, 30 min; GST-TFs on glutathione beads, 16-mer random dsDNA library, 0.1% formaldehyde crosslink after washing; high values mean tight binding
One experiment concerns the target T1, FEV (Homo sapiens, UniProt Q99581 1-238).
T1 sequence: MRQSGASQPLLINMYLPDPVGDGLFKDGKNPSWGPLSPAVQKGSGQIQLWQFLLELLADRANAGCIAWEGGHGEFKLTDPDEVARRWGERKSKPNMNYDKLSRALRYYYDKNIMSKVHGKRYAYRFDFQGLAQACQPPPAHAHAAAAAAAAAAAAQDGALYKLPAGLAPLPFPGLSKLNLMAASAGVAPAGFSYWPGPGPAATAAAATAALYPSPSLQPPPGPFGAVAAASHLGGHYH
The note with it: protein: recombinant; tags: N-terminal GST; dsDNA, one strand shown. The gist of the method:
(§1)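 Human transcription factors fused to GST were expressed in yeast, captured on glutathione beads, given DNA barcodes and pooled with a GST-only negative control. Pools were incubated with 200 nmole of a 16-mer random double-stranded DNA library in Tris/NaCl/DTT/glycerol buffer at room temperature for 30 min. They were then washed, crosslinked with 0.1% formaldehyde, proximity-ligated (BsaI/T4 ligase, 1 h, 37 °C), PCR-amplified and sequenced on an Illumina NextSeq500. Binding signal is each 6-mer's read frequency for a factor divided by its frequency for the GST control.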

In a further experiment the target is ETV5 (Homo sapiens, UniProt P41161 1-510). Conditions: protein: recombinant; tags: N-terminal GST; dsDNA, one strand shown. The gist of the method: as §1
Sequence of ETV5 (P41161 whole entry): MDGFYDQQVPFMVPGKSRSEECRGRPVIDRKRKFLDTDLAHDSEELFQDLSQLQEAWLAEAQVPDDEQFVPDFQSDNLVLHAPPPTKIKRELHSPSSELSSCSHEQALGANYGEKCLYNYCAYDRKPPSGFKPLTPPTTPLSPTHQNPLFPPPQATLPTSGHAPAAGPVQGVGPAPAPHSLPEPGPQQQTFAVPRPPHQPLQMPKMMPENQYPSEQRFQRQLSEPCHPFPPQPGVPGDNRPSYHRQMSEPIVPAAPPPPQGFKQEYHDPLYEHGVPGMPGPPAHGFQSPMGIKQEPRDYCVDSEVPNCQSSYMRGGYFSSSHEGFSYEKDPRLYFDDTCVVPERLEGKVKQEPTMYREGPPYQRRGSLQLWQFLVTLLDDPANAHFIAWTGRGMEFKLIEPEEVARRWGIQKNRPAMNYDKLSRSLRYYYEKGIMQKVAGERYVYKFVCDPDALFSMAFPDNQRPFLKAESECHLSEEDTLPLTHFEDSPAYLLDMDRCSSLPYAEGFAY
For a further experiment, the target named is HSF1 (Homo sapiens, UniProt Q00613 1-529). Conditions: protein: recombinant; tags: N-terminal GST; chain copies: 3; dsDNA, one strand shown. In outline: as §1
Sequence of HSF1 (Q00613 whole entry): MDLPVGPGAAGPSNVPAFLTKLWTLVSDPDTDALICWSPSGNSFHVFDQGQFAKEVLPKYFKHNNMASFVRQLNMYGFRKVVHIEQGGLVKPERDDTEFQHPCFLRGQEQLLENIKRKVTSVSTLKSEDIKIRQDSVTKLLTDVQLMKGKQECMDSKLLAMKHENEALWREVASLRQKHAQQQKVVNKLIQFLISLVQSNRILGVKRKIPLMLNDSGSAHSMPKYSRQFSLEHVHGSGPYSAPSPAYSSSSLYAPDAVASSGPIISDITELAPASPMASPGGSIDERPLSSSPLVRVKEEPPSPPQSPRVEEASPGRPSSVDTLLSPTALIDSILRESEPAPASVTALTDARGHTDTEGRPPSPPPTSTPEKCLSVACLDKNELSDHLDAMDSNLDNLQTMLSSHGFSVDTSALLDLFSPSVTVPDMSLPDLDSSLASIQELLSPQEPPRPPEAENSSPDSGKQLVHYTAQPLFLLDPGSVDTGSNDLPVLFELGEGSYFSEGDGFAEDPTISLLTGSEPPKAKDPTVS
The next experiment addresses T2, SPIC (Homo sapiens, UniProt Q8N5J4 1-248).
T2 sequence: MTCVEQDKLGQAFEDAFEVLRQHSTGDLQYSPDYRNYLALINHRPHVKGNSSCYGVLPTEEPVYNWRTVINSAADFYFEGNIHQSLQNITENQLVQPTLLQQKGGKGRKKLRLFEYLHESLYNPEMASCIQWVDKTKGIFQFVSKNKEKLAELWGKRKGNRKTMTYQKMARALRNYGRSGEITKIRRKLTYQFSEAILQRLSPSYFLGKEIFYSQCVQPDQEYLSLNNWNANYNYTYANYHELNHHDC
The note with it: protein: recombinant; tags: N-terminal GST; dsDNA, one strand shown. In outline: as §1

The target in a further experiment is ELF4 (Homo sapiens, UniProt Q99607 1-663). The note with it: protein: recombinant; tags: N-terminal GST; dsDNA, one strand shown. The gist of the method:
as §1

The target in a further experiment is T3, ELK4 (Homo sapiens, UniProt P28324-2 1-405).
T3 sequence: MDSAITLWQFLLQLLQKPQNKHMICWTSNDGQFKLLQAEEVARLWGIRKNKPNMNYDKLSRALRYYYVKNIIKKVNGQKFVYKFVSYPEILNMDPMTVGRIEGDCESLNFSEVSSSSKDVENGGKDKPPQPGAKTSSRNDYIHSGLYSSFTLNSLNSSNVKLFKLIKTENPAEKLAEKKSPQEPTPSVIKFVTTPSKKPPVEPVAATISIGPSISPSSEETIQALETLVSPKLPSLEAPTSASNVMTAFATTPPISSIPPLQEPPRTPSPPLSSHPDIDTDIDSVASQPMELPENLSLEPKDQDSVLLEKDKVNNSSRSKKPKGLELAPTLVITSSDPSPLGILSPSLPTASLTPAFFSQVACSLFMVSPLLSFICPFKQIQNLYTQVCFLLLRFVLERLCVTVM
Conditions: protein: recombinant; tags: N-terminal GST; dsDNA, one strand shown. The gist of the method: as §1

The target of a further experiment is T4, ETV2 (Homo sapiens, UniProt O00321 1-342).
T4 sequence: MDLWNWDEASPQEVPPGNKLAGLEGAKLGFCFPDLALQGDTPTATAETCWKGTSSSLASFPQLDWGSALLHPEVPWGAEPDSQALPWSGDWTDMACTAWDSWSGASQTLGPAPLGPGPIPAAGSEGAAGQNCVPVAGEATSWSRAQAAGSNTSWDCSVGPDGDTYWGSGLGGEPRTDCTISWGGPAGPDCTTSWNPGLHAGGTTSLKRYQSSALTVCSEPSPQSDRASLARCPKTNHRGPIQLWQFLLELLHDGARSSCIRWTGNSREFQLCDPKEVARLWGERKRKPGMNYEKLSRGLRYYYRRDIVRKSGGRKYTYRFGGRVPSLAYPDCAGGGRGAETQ
The note with it: protein: recombinant; tags: N-terminal GST; dsDNA, one strand shown. The gist of the method: as §1

The target in a further experiment is T5, ELF3 (Homo sapiens, UniProt P78545 1-371).
T5 sequence: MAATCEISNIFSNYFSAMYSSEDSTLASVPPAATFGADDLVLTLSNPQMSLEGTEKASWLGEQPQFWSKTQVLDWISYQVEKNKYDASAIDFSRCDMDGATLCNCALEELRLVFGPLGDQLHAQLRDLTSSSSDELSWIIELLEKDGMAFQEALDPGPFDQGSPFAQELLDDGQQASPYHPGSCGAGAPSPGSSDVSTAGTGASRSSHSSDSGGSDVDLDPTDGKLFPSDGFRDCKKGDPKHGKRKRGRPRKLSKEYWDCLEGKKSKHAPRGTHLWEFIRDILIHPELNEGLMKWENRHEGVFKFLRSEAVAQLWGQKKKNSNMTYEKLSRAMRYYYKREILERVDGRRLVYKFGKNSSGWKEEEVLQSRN
The note with it: protein: recombinant; tags: N-terminal GST; dsDNA, one strand shown. In outline:
as §1

In a further experiment the target is ETV1 (Homo sapiens, UniProt P50549 1-477). Conditions: protein: recombinant; tags: N-terminal GST; dsDNA, one strand shown. In outline:
as §1

Sequence of ELF4 (Q99607 whole entry): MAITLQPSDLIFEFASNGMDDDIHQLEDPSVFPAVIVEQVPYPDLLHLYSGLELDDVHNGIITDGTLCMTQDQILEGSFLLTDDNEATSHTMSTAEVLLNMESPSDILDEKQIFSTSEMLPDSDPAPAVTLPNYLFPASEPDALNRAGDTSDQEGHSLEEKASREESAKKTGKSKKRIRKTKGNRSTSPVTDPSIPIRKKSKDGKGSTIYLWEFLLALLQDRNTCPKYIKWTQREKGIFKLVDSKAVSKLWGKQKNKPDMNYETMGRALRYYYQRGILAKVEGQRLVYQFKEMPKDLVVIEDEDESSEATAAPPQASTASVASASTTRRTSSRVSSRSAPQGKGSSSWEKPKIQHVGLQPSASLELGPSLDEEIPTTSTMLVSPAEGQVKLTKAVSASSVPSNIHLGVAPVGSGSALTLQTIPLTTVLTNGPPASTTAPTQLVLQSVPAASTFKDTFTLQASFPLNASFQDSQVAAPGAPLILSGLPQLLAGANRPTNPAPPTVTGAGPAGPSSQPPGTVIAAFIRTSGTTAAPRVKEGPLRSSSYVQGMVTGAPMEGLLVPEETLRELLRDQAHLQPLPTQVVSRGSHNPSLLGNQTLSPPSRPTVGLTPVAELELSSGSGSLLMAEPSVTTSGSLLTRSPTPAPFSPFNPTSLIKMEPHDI
Sequence of ETV1 (P50549 whole entry): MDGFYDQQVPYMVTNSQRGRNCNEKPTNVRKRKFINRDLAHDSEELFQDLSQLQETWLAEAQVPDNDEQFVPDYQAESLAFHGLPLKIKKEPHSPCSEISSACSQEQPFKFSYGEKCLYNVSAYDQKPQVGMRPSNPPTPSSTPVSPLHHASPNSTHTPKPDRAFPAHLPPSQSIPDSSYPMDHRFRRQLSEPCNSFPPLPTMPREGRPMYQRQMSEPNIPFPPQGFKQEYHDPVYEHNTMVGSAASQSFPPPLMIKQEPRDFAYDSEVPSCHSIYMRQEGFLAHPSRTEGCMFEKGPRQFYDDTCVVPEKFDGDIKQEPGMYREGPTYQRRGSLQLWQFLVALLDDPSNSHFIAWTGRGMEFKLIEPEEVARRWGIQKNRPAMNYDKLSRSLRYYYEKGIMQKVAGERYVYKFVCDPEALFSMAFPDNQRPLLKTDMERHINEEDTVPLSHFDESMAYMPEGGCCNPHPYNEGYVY

With GTTTGA, the binding signal is 1.13 fold enrichment (6-mer frequency, TF over GST control) with FEV; 1.19 fold enrichment (6-mer frequency, TF over GST control) with ETV5; 1.03 fold enrichment (6-mer frequency, TF over GST control) with HSF1; 1.25 fold enrichment (6-mer frequency, TF over GST control) with SPIC; 1.13 fold enrichment (6-mer frequency, TF over GST control) with ELF4; 1.28 fold enrichment (6-mer frequency, TF over GST control) with ELK4. Moreover, the binding signal was 1.22 fold enrichment (6-mer frequency, TF over GST control) with ETV2; 1.15 fold enrichment (6-mer frequency, TF over GST control) with ELF3; 1.2 fold enrichment (6-mer frequency, TF over GST control) with ETV1.

In the case of CCGTAC, the binding signal with FEV is 1.24 fold enrichment (6-mer frequency, TF over GST control); in the experiment with ETV5, 1.33 fold enrichment (6-mer frequency, TF over GST control); in the experiment with HSF1, 1.06 fold enrichment (6-mer frequency, TF over GST control); in the experiment with SPIC, 1.18 fold enrichment (6-mer frequency, TF over GST control); with ELF4, 1.26 fold enrichment (6-mer frequency, TF over GST control); with ELK4, 1.36 fold enrichment (6-mer frequency, TF over GST control). The binding signal is 1.42 fold enrichment (6-mer frequency, TF over GST control) with ETV2; 1.33 fold enrichment (6-mer frequency, TF over GST control) in the experiment with ELF3; 1.34 fold enrichment (6-mer frequency, TF over GST control) in the experiment with ETV1.

Turning to ACTGGC, the binding signal with FEV is 1.11 fold enrichment (6-mer frequency, TF over GST control); with ETV5, 1.11 fold enrichment (6-mer frequency, TF over GST control); with HSF1, 1.07 fold enrichment (6-mer frequency, TF over GST control); with SPIC, 1.28 fold enrichment (6-mer frequency, TF over GST control); with ELF4, 1.16 fold enrichment (6-mer frequency, TF over GST control); in the experiment with ELK4, 1.25 fold enrichment (6-mer frequency, TF over GST control). In addition, the binding signal in the experiment with ETV2 was 1.11 fold enrichment (6-mer frequency, TF over GST control); with ELF3 it was 1.1 fold enrichment (6-mer frequency, TF over GST control); with ETV1 it was 1.11 fold enrichment (6-mer frequency, TF over GST control).

For the sequence GCAAAA, the binding signal with FEV was 1.08 fold enrichment (6-mer frequency, TF over GST control); with ETV5, 1.07 fold enrichment (6-mer frequency, TF over GST control); in the experiment with HSF1, 1.01 fold enrichment (6-mer frequency, TF over GST control); with SPIC it was 1.06 fold enrichment (6-mer frequency, TF over GST control); with ELF4, 1.13 fold enrichment (6-mer frequency, TF over GST control); with ELK4 it was 1.16 fold enrichment (6-mer frequency, TF over GST control). Besides, the binding signal is 1.14 fold enrichment (6-mer frequency, TF over GST control) in the experiment with ETV2; 1.2 fold enrichment (6-mer frequency, TF over GST control) with ELF3; 1.14 fold enrichment (6-mer frequency, TF over GST control) with ETV1.

Turning to GACCTC, the binding signal was 1.41 fold enrichment (6-mer frequency, TF over GST control) with FEV; 1.42 fold enrichment (6-mer frequency, TF over GST control) with ETV5; 1.17 fold enrichment (6-mer frequency, TF over GST control) with HSF1; 1.18 fold enrichment (6-mer frequency, TF over GST control) with SPIC; 1.4 fold enrichment (6-mer frequency, TF over GST control) in the experiment with ELF4; 1.38 fold enrichment (6-mer frequency, TF over GST control) with ELK4. Besides, the binding signal in the experiment with ETV2 is 1.51 fold enrichment (6-mer frequency, TF over GST control); with ELF3, 1.45 fold enrichment (6-mer frequency, TF over GST control); with ETV1, 1.38 fold enrichment (6-mer frequency, TF over GST control).

For the sequence GTTCAA, the binding signal is 1.08 fold enrichment (6-mer frequency, TF over GST control) with FEV; 1.14 fold enrichment (6-mer frequency, TF over GST control) in the experiment with ETV5; 1.03 fold enrichment (6-mer frequency, TF over GST control) in the experiment with HSF1; 1.15 fold enrichment (6-mer frequency, TF over GST control) with SPIC; 1.15 fold enrichment (6-mer frequency, TF over GST control) in the experiment with ELF4; 1.16 fold enrichment (6-mer frequency, TF over GST control) with ELK4. Moreover, the binding signal was 1.05 fold enrichment (6-mer frequency, TF over GST control) with ETV2; 1.22 fold enrichment (6-mer frequency, TF over GST control) with ELF3; 1.23 fold enrichment (6-mer frequency, TF over GST control) with ETV1.

ACATAC: the binding signal in the experiment with FEV is 1.13 fold enrichment (6-mer frequency, TF over GST control); with ETV5, 1.17 fold enrichment (6-mer frequency, TF over GST control); with HSF1, 1.07 fold enrichment (6-mer frequency, TF over GST control); in the experiment with SPIC, 1.11 fold enrichment (6-mer frequency, TF over GST control); in the experiment with ELF4 it was 1.21 fold enrichment (6-mer frequency, TF over GST control); with ELK4, 1.01 fold enrichment (6-mer frequency, TF over GST control). In addition, the binding signal is 1.32 fold enrichment (6-mer frequency, TF over GST control) with ETV2; 1.25 fold enrichment (6-mer frequency, TF over GST control) in the experiment with ELF3; 1.15 fold enrichment (6-mer frequency, TF over GST control) in the experiment with ETV1.

In the case of GTGCTC, the binding signal with FEV was 1.11 fold enrichment (6-mer frequency, TF over GST control); with ETV5, 1.15 fold enrichment (6-mer frequency, TF over GST control); with HSF1 it was 1.05 fold enrichment (6-mer frequency, TF over GST control); in the experiment with SPIC, 1.21 fold enrichment (6-mer frequency, TF over GST control); with ELF4, 1.12 fold enrichment (6-mer frequency, TF over GST control); with ELK4, 1.05 fold enrichment (6-mer frequency, TF over GST control). Further, the binding signal with ETV2 was 1.16 fold enrichment (6-mer frequency, TF over GST control); with ELF3 it was 1.26 fold enrichment (6-mer frequency, TF over GST control); with ETV1, 1.29 fold enrichment (6-mer frequency, TF over GST control).
